3CLpro inhibitor: SARS-CoV 3CLpro protease inhibitors, primary screen, biochemical, quenched FRET; recombinant SARS-CoV 3CLpro, quenched FRET peptide cleavage; Replicase polyprotein 1ab (Severe acute respiratory syndrome coronavirus), P0C6X7; inhibition, % at 6 µM; 290,000 tested, 0.14% active; in the data active means inhibition above about 12%
FBA Mtb inh: Mtb FBA enzyme inhibitors, primary screen, biochemical, fluorescence, strain H37Rv | inhibition, % at 1 µM | 360,000 tested, 2.3% active | purified M. tuberculosis FBA, fluorescence read-out; in the data active means inhibition above about 27%
Target sequence (P9WQA3 whole entry, looked up): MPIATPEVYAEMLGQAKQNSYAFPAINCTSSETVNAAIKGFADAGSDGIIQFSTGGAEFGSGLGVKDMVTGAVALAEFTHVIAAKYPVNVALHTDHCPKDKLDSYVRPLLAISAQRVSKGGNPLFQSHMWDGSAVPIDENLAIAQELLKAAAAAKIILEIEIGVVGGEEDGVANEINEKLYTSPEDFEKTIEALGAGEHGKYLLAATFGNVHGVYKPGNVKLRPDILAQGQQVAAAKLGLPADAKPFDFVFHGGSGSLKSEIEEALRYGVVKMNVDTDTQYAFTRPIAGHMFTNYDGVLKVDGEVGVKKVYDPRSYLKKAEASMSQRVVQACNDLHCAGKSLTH
GDH-TPI inh: GDH-TPI coupling enzyme inhibitors, primary screen, artefact control for M. tuberculosis FBA inhibitor project, biochemical, absorbance, full deck; GDH-TPI coupled enzyme counterscreen, NADH absorbance; inhibition, % at 4.8 µM; 360,000 tested, 1.2% active; AID 588335, 2011; in the data active means inhibition above about 30%
Mtb BioA inh: M. tuberculosis BioA enzyme inhibitors, primary screen, biochemical, plate reader, single point, HTS; purified M. tuberculosis BioA enzyme; inhibition, % at 9.99 µM; 360,000 tested, 0.096% active; AID 602481, 2012; in the data active means inhibition above about 40%
FadD28 FP inh: inhibitors of FadD28 bisubstrate probe binding, primary screen, biochemical, fluorescence polarization, single point; Mycobacterium tuberculosis FadD28 fatty-acid-AMP ligase; inhibition, % at 12.5 µM; 360,000 tested, 0.22% active; in the data active means inhibition above about 8.5%, passing the limit was not always enough
Numbers stand for hits; - = inactive; . = no result shown; + = active, no number. Rows were chosen to be rich in hits. Some 3.1% of all compounds tested hit in one or more screens of this group.

SMILES | 3CLpro inhibitor | FBA Mtb inh | GDH-TPI inh | Mtb BioA inh | FadD28 FP inh
C[C@H]1CN([C@@H](C)CO)C(=O)c2cccc(NC(=O)NC3CCCCC3)c2O[C@H]1CN(C)Cc1ccc(C(F)(F)F)cc1 | . | . | . | - | .
O=C(N/N=C/c1c(O)n(Cc2ccc(F)cc2)c(=O)[nH]c1=O)c1ccccc1O | - | - | 51 | - | 19
Cc1ccsc1/C=N/NC(=O)c1ccco1 | - | - | 33 | . | -
COc1ccc(/C=C2/C(=O)N(Cc3ccco3)C(=O)N(C(C)C)C2=O)cc1 | - | - | - | . | 9.5
O=C(CCN1C(=O)S/C(=C\c2ccc(F)cc2)C1=O)Nc1ccc(C(=O)O)c(O)c1 | - | - | 43 | - | -
CC(C)CN(C(=O)c1ccc(-n2cncn2)c([N+](=O)[O-])c1)C1CCS(=O)(=O)C1 (configuration not stated) | . | - | - | - | 22
Cc1oc2cc(OCC(=O)O)ccc2c(=O)c1Oc1ccccc1 | - | - | - | - | -
COc1ccc([N+](=O)[O-])cc1NC(=O)CCN1CCN(CCO)CC1 | - | - | - | 45 | -
CNc1nnc(-c2ccc(N(C)C)cc2)s1 | - | + | 46 | - | -
C[C@@H]1CN([C@H](C)CO)C(=O)c2cc(C#CCN(C)C)cnc2O[C@@H]1CN(C)Cc1cccc(C(=O)O)c1 | . | . | . | - | .
CCOc1ccc(/C=N/n2c(C)nnc2C)cc1OC | - | - | - | . | -
C[C@H](CO)N1C[C@H](C)[C@@H](CN(C)C)Oc2c(NC(=O)Nc3ccc4c(c3)OCO4)cccc2C1=O | . | . | . | - | .
Cc1c(OC(C)C(=O)NCCN2CCOCC2)ccc2c(-c3ccccc3)cc(=O)oc12 (configuration not stated) | - | - | - | - | -
CCCCC(=O)Nc1ccc2oc(-c3cccnc3)nc2c1 | - | 141 | - | - | -
COc1ccc(C2CC(c3ccccc3)=NN2c2ccc(N)cc2)cc1 (configuration not stated) | - | - | - | . | -
CCn1cc(C(=O)O)c(=O)c2cc(F)c(N3CCNCC3)cc21 | - | 55.4 | - | - | -
Cc1ccc(S(=O)(=O)N[C@H]2CC[C@@H](CCn3cc(-c4cccc(F)c4)nn3)O[C@@H]2CO)cc1 | . | . | . | - | .
COc1cccc(NC(=O)N2C[C@@H](O)COC[C@@H]3O[C@H](CC(=O)N(C)C)CC[C@H]32)c1 | . | . | . | - | .
CCOc1ccccc1OCC(=O)Nc1nc2ccccc2[nH]1 | - | - | - | . | -
c1ccc(-c2ccc(C3=Nn4c(nnc4-c4cc(-c5ccccc5)n[nH]4)SC3)cc2)cc1 | - | - | 44 | - | -
C/C(=N/NC(=O)c1ccco1)c1ccc(Br)s1 | - | - | 43 | - | .
Cc1ccccc1NC(=O)c1cc(-c2ccco2)nc2ccccc12 | . | - | - | - | -
C[N+](C)(C)c1ccc(/C=N/Nc2nc(Cl)c(C#N)c(Cl)c2Cl)cc1 | - | - | 37.5 | . | -
Cc1ccc(Cl)cc1-c1ccc(C=Nc2ccc(N3CCOCC3)cc2)o1 | - | - | 33 | . | -
CCc1cccc2c(C(=O)COC(=O)c3ccc(O)cc3)c[nH]c12 | - | - | - | - | 34
SMILES | 3CLpro inhibitor | FBA Mtb inh | GDH-TPI inh | Mtb BioA inh | FadD28 FP inh
CCc1ccc(OCC(=O)N(C)CCC#N)c(Br)c1 | - | - | - | . | -
COc1ccccc1-c1cc(C(F)(F)F)c(C#N)c(=O)[nH]1 | - | + | - | . | -
NC(=O)c1cc(Cc2ccccc2)sc1NC(=O)c1ccco1 | - | - | 39.3 | . | -
Cc1cccc(NC(=O)c2cc3c(s2)-c2c(C)cccc2OC3)n1 | - | - | - | - | -
COc1cc(OCc2ccccc2)c(C(=O)/C=C/c2ccc3c(c2)OCO3)c(OC)c1OC | . | - | 50 | - | -
CC(C)NC(=O)N1C[C@@H]2[C@H](c3ccccc31)[C@@H](CO)N2C(=O)Nc1cccc(F)c1 | . | . | . | - | .
N#C/C(=C(/O)CN1CCOCC1)c1nc2ccccc2s1 | - | - | 39 | - | -
COc1cccc(Nc2ccccc2C(=O)O)c1 | - | - | - | . | -
C[C@@H](NC(=O)[C@H]1N[C@H]2c3ccc(-c4cncnc4)c(=O)n3C[C@H]2[C@@H]1CO)c1ccccc1 | . | . | . | - | .
CCOC(=O)N1CCN(/C=C(\C#N)c2nc3ccccc3s2)CC1 | - | - | 34.6 | . | -
N#C/C(=C/Nc1ccccc1C(=O)O)C(N)=O | - | - | 68.3 | . | -
Cc1ccc(N/C=C2\C(=O)N(c3ccc(F)cc3F)C(c3cccnc3)S2(=O)=O)cc1 (configuration not stated) | - | - | 66 | . | -
O=C(N/N=C/C=N/NC(=O)c1ccco1)c1ccco1 | - | - | 54 | - | -
CC1CC(C)CN(CCCNC(=O)c2cc3c(s2)-c2ccccc2OC3)C1 (configuration not stated) | - | + | - | - | -
COc1ccc(NC(=O)Nc2cccc3c2O[C@@H](CN(C)Cc2ccc(Cl)c(Cl)c2)[C@H](C)CN([C@H](C)CO)C3=O)cc1 | . | . | . | - | .
CN(C)CCNc1ncnc2sc(-c3ccccc3)cc12 | - | - | - | - | .
CCOC(=O)C(=CNc1ccccc1Cl)C(=O)OCC | - | - | - | - | -
CC(C)NC(=O)NC(=O)COC(=O)/C=C/c1ccc2c(c1)OCO2 | - | - | - | - | -
O=C(CC(=O)c1ccccc1)CS(=O)(=O)c1ccccc1 | . | - | 40.5 | - | -
C[C@@H]1CCCCO[C@@H](CN(C)S(=O)(=O)c2cccs2)[C@@H](C)CN([C@H](C)CO)C(=O)c2cc(NC(=O)Nc3ccccc3)ccc2O1 | . | . | . | - | .
CC1(C)C=C(c2ccc(C=O)s2)CC(C)(C)N1C=O | - | - | 31.8 | . | -
COc1ccc(Cn2c(N)c(C#N)c3nc4ccccc4nc32)cc1OC | - | - | - | - | -
Cc1nc2c(C#N)cnn2c2c1CCN(Cc1ccccc1)N2C | - | - | 44 | - | -
Oc1ccc(Br)cc1/C=N/n1c(-c2ccccc2)n[nH]c1=S | - | - | - | - | -
